This note sets out measurements from PubChem BioAssay AID1159554 (Broad Institute, 2015).

Where “and” joins values, the source holds several entries; their conditions need not be identical. Equal values may be shown once. Among all 94,000 compounds or so, about 2,100 (2.2%) were called active. Rule as the data show it: active = activity change below about -80%; inconclusive = no clear call, values can overlap the other calls; inactive = above that. What follows is part of a selection rich in actives, with near analogues and random picks from the rest. More than one record can exist for a structure, and the calls need not agree.

The test can be described thus: Dd2 malaria parasite growth inhibition – SYBR Green fluorescence, single dose replicates, primary screen (AID 1159554). The following applies: P. falciparum Dd2 growth, 72 h, at 10 µM, stronger effect = lower value.
In the case of `CO[C@H]1CN(C)C(=O)c2ccc(NC(C)=O)cc2OC[C@@H](C)NC[C@H]1C`, the activity change was 19.5% (inactive).

Turning to `CC(C)NC(=O)N(C)C[C@H]1OCc2ccccc2-c2c(n(C)c3ccccc23)C(=O)N([C@H](C)CO)C[C@@H]1C`, the activity change is 32.6% (inactive).

In the case of `O=C(C1CCCC1)N1[C@H](CO)[C@H]2c3ccccc3N(S(=O)(=O)c3ccccc3)C[C@H]21`, the activity change is -20% (inactive).

For `COc1ccc2c3c([nH]c2c1)[C@H](CO)N(Cc1ccccc1)CC31CCN(C(=O)c2ccccn2)CC1`, the activity change is -83.5% (active).

Consider `CCc1sc(N2[C@@H](C#N)[C@@H](c3ccccc3-c3ccccc3)[C@@H]2CO)nc1C`, for which the activity change is -83.4% (active).

With `Cc1ccc(S(=O)(=O)N(C)C[C@@H]2OCCCC[C@@H](C)Oc3ccc(NS(=O)(=O)c4ccccc4)cc3C(=O)N([C@H](C)CO)C[C@@H]2C)cc1`, the activity change is -57.4% (inactive).

Take `C/C=C/c1cnc2c(c1)C(=O)N([C@@H](C)CO)C[C@H](C)[C@H](CN(C)C(=O)CN1CCOCC1)O2`: the activity change was -2.24% (inactive).

Consider `CC(C)(C)[S@@](=O)N1Cc2cc(C(=O)NCc3ccc4c(c3)OCO4)nc(-c3cccc(-c4ccccc4)c3)c2[C@H]1CCO`, for which the activity change was -48.4% (inactive).

`CC(C)NC(=O)Nc1ccc2c(c1)C(=O)N([C@H](C)CO)C[C@H](C)[C@H](CN(C)C(=O)Nc1ccc(C(F)(F)F)cc1)OCCCC[C@@H](C)O2`: the activity change was 1.85% (inactive).

`COc1ccc2c3c([nH]c2c1)[C@@H](CO)N(C(C)=O)CC31CCN(Cc2ccccc2Cl)CC1`: the activity change is -38.2% (inactive).

In the case of `COc1ccc(S(=O)(=O)Nc2ccc3c(c2)C(=O)N([C@@H](C)CO)C[C@H](C)[C@@H](CN(C)C(=O)Nc2ccc4c(c2)OCO4)OCCCC[C@@H](C)O3)cc1`, the activity change is -81.3% (active).

In the case of `COc1ccc2c3c([nH]c2c1)[C@@H](CO)N(Cc1cc(F)ccc1F)CC31CCN(C(=O)C2CCC2)CC1`, the activity change is -88% (active).

On to `C[C@@H]1CCCCO[C@H](CN(C)C(=O)Nc2cccc3ccccc23)[C@@H](C)CN([C@@H](C)CO)C(=O)c2cc(NC(=O)Nc3ccc(F)cc3)ccc2O1`, for which the activity change was -88.2% (active).

Consider `COc1ccc(-c2ccc3c(c2)O[C@H](CN(C)Cc2ccccc2C(=O)O)[C@H](C)CN([C@@H](C)CO)S3(=O)=O)cc1`, for which the activity change is -14.1% (inactive).

`COc1ccc(S(=O)(=O)N(C)C[C@H]2Oc3c(NC(=O)Nc4cccc5ccccc45)cccc3C(=O)N([C@@H](C)CO)C[C@H]2C)cc1`: the activity change is -88.1% (active).

On to `COc1ccc2c3c(n(C)c2c1)[C@H](CO)N(C(=O)Nc1c(C)noc1C)CC31CN(CC2CC2)C1`, for which the activity change is -7.59% (inactive).

Consider `CCCc1cn(CC[C@H]2CC[C@@H](NC(=O)C3CCOCC3)[C@@H](CO)O2)nn1`, for which the activity change was -3.07% (inactive).

For `CCNC(=O)[C@H]1[C@H](CO)[C@H]2Cn3c(ccc(C4=CCCC4)c3=O)[C@@H]1N2S(=O)(=O)c1cn(C)cn1`, the activity change was 21.7% (inactive).

Regarding `C/C=C/c1ccc([C@@H]2[C@H](CO)N(S(=O)(=O)Cc3ccccc3)C23CN(C(=O)C2CCOCC2)C3)cc1`, the activity change is -52% (inactive).

`O=C(NC[C@H]1CC[C@@H]2[C@@H](CN2S(=O)(=O)c2ccccc2F)O1)C1CCCCC1`: the activity change is 81.8% (inactive).

`CCCNC(=O)N[C@@H]1CC[C@@H](CCn2cc(C3CC3)nn2)O[C@@H]1CO`: the activity change was 12.3% (inactive).

Take `C[C@@H]1CN([C@@H](C)CO)C(=O)c2cc(/C=C/c3ccccc3)cnc2O[C@H]1CN(C)C(=O)C1CCC1`: the activity change is -56.3% (inactive).

In the case of `COc1ccc(NC(=O)N[C@@H]2CC[C@H](CCn3cc(-c4ccc(OC)cc4)nn3)O[C@@H]2CO)cc1`, the activity change was -56.9% (inactive).

Regarding `COc1cccc(NC(=O)C[C@H]2CC[C@@H]3[C@@H](COc4ccc(NC(=O)C5CCOCC5)cc4C(=O)N3C)O2)c1`, the activity change was 15.2% (inactive).

Take `CCCNC(=O)C[C@H]1CC[C@@H]2[C@H](COc3ccc(NC(=O)c4ccc(OC)cc4)cc3C(=O)N2C)O1`: the activity change is -22.5% (inactive).

As to `CCCNC(=O)N1[C@H](CO)[C@H]2c3ccccc3N(C(=O)Nc3cccc(Cl)c3)C[C@H]21`, the activity change is 6.16% (inactive).

On to `CCC(=O)N1CCC2(CC1)CN(Cc1cccc(Cl)c1)[C@@H](CO)c1c2c2ccc(OC)cc2n1C`, for which the activity change is -75.9% (inactive).

As for `CCCNC(=O)N1CC2(C1)CN(Cc1cccc(F)c1)[C@@H](CO)c1[nH]c3cc(OC)ccc3c12`, the activity change was -63.2% (inactive).

On to `C[C@@H]1CN([C@H](C)CO)C(=O)c2cccc(NC(=O)Nc3cccc4ccccc34)c2O[C@@H]1CN(C)C(=O)Nc1ccc(F)cc1`, for which the activity change is -95.3% (active).

For `CCCC(=O)Nc1ccc2c(c1)C(=O)N(C)C[C@H](OC)[C@H](C)CN(CCc1ccccc1)[C@H](C)CO2`, the activity change was -14.1% (inactive).

`CCC(=O)N1[C@@H](CO)[C@@H](c2ccccc2)C12CN(C(=O)c1cnccn1)C2`: the activity change is -2.84% (inactive).

Take `C[C@@H]1CCCCO[C@H](CN(C)Cc2ccc(Cl)c(Cl)c2)[C@@H](C)CN([C@@H](C)CO)C(=O)c2cc(NC(=O)Nc3ccccc3)ccc2O1`: the activity change was -83% (active).

On to `CC(C)C#Cc1ccc2c(c1)O[C@@H](CN(C)C(=O)C1CC1)[C@H](C)CN([C@H](C)CO)S2(=O)=O`, for which the activity change was -27.6% (inactive).

`C[C@H]1CN([C@@H](C)CO)C(=O)c2cccc(NC(=O)Nc3ccccc3)c2O[C@H]1CN(C)Cc1ccc(Oc2ccccc2)cc1`: the activity change is -12% (inactive).

For `CCC(=O)N1C[C@H](C)[C@H](OC)CN(C)C(=O)c2ccc(NC(=O)Nc3cccc(F)c3)cc2OC[C@@H]1C`, the activity change was -41.8% (inactive).

On to `COc1cccc(-c2ccc([C@@H]3[C@@H](CO)N(C(=O)c4ccccn4)[C@H]3C#N)cc2)c1`, for which the activity change was -11.6% (inactive).

In the case of `O=C1CN(Cc2ccc(F)cc2)C[C@H]2[C@@H](c3ccc(Br)cc3)[C@H](CO)N12`, the activity change is -35.6% (inactive).

In the case of `COc1ccc2c3c([nH]c2c1)[C@@H](CO)N(C(=O)CC1CC1)CC31CCN(Cc2cccnc2)CC1`, the activity change is -7.62% (inactive).

For `c1ccc(-c2ccc(C3[C@@H]4CN(Cc5cccnc5)C[C@H]3N4)cc2)cc1` (some centres undefined), the activity change is -91.7% (active) and -72.1% (inactive).

Consider `N#Cc1cccc(-c2ccc(C3[C@H]4CNC[C@@H]3N4S(=O)(=O)c3ccc(-c4ccccc4)cc3)cc2)c1` (some centres undefined), for which the activity change is 14.1% (inactive) and -40.8% (inactive).

As to `C[C@H](CO)N1C[C@H](C)[C@H](CN(C)S(C)(=O)=O)Oc2c(NC(=O)c3ccc(-c4nccs4)cc3)cccc2C1=O`, the activity change is -3.36% (inactive).

As to `CC(C)C(=O)Nc1ccc2c(c1)C(=O)N(C)[C@H]1CC[C@H](CC(=O)NCc3ccc(F)cc3)O[C@H]1CO2`, the activity change is -8.71% (inactive).

Turning to `CCS(=O)(=O)N1CCC2(CC1)CN(S(=O)(=O)c1ccc(C)cc1)[C@H](CO)c1[nH]c3cc(OC)ccc3c12`, the activity change was -53.4% (inactive).

On to `CC(C)NC(=O)Nc1ccc2c(c1)CC(=O)N([C@@H](C)CO)C[C@@H](C)[C@H](CN(C)CC1CC1)O2`, for which the activity change was 1.75% (inactive).

As to `CCCNC(=O)N1CC2(CCN(C(=O)C3CC3)CC2)c2c([nH]c3cc(OC)ccc23)[C@H]1CO`, the activity change is -26.2% (inactive).

As for `C[C@@H]1CN([C@@H](C)CO)C(=O)c2cc(NC(=O)Nc3ccc(C(F)(F)F)cc3)ccc2O[C@@H](C)CCCCO[C@@H]1CN(C)C(=O)Nc1cccc2ccccc12`, the activity change was -85.5% (active).

As for `C[C@@H]1CN([C@@H](C)CO)S(=O)(=O)c2ccc(C#Cc3ccc(F)cc3)cc2O[C@H]1CN(C)S(C)(=O)=O`, the activity change is -67.9% (inactive).

`CCC(=O)N1CCC2(CC1)CN(Cc1cc(F)ccc1F)[C@@H](CO)c1c2c2ccc(OC)cc2n1C`: the activity change was -73% (inactive).

Regarding `COc1ccc2c3c([nH]c2c1)[C@@H](CO)N(Cc1ccccc1F)CC31CN(C(=O)C2CC2)C1`, the activity change is -48% (inactive).

Turning to `COc1ccc(S(=O)(=O)N(C)C[C@@H]2Oc3c(NC(=O)NC(C)C)cccc3C(=O)N([C@@H](C)CO)C[C@@H]2C)cc1`, the activity change was -6.46% (inactive).

For the compound `CO[C@@H]1CN(C)C(=O)c2cc(NC(=O)Nc3ccc(F)cc3)ccc2OC[C@@H](C)NC[C@@H]1C`, the activity change was 13.3% (inactive).

Turning to `COc1cccc(S(=O)(=O)N[C@H]2C=C[C@@H](CC(=O)NCc3ccccc3)O[C@@H]2CO)c1`, the activity change is 18.4% (inactive).

For `CN1C(=O)c2cc(NC(=O)c3cccc(F)c3)ccc2OC[C@H]2O[C@@H](CC(=O)NCc3ccccc3Cl)CC[C@@H]21`, the activity change was -47.4% (inactive).

On to `C[C@H](CO)N1C[C@H](C)[C@@H](CN(C)C(=O)C2CC2)Oc2cc(C#CC3CC3)ccc2S1(=O)=O`, for which the activity change was -9.49% (inactive).

For `O=C(C1CCCC1)N1[C@@H](CO)[C@@H](c2ccccc2)C12CN(Cc1ccc(F)cc1)C2`, the activity change was -28% (inactive).

Regarding `O=C(Cc1ccncc1)N1C[C@@H]2N[C@H](C1)C2c1ccc(-c2ccc(F)cc2)cc1` (some centres undefined), the activity change was -75.3% (inactive).

In the case of `C[C@H]1CN([C@@H](C)CO)S(=O)(=O)c2ccc(-c3cccc(C#N)c3)cc2O[C@H]1CN(C)CC1CC1`, the activity change is -83.2% (active).

Consider `CCCC(=O)N1CCC2(CC1)CN(C(=O)C1CCCCC1)[C@@H](CO)c1[nH]c3cc(OC)ccc3c12`, for which the activity change was -78% (inactive).

Regarding `COc1ccccc1NC(=O)N[C@H]1CC[C@H](CCNC(=O)Cc2ccccn2)O[C@@H]1CO`, the activity change is -4.42% (inactive).
